In PubChem BioAssay (NCATS) one finds outcome and Potency data, which are given here for 13 compounds.

Where “and” joins values, the source holds several entries; their conditions need not be identical. Identical values can stand only once. Results filed as inconclusive are left out. Calls of active or inactive are those of the source. Unless noted, calls come from the whole dose curve; as a rule, active = well fitted curve in the direction sought with a large enough effect; inconclusive = small, poorly fitted or top-dose-only effect, or another doubt; inactive = no such curve, though single readings can be large; an effect the other way counts as inactive or inconclusive.

Experiment [1] has as its target Cytochrome P450 3A4 (Homo sapiens) (UniProt P08684). The experiment in a line: Cytochrome P450 family 3 subfamily A member 4 (CYP3A4) small molecule antagonists: luciferase qHTS assay (AID 1645841; active = well fitted curve in the direction sought with a large enough effect in the repeat runs; an effect the other way counts as inactive or inconclusive; note: nearly all actives have a fitted effect of over 45% in size). In a few lines:
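P450-Glo CYP3A4 enzyme with proluciferin substrate was preincubated with DMSO-dissolved compounds for 10 min at room temperature. NADPH regeneration solution started a 1 h reaction. Detection reagent stopped it, and luminescence was read after 20 min.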
For orientation: Quantitative high-throughput screening tests each substance at several concentrations.

Experiment [2] can be described thus: Primary qHTS for inhibitors of nuclear receptor binding SET domain protein 2 (NSD2) in an isogenic RCH-ACV NSD2 p.E1099K mutant (9B) (AID 1645876). Note: nearly all actives have a fitted effect of over 70% in size. Note: potency is the fitted concentration of half-maximal effect.
Experiment [3] in a line: Primary qHTS for inhibitors of nuclear receptor binding SET domain protein 2 (NSD2) in an RCH-ACV wild type WT cells (2C) (AID 1645877). Note: nearly all actives have a fitted effect of over 70% in size. Note: potency is the fitted concentration of half-maximal effect.
For experiment [4], the target named is Cytochrome P450 2C9 (Homo sapiens) (UniProt P11712). The experiment in a line: Cytochrome P450 family 2 subfamily C member 9 (CYP2C9) small molecule antagonists: luciferase biochemical (cell-free) qHTS assay (AID 1645842; active = well fitted curve in the direction sought with a large enough effect in the repeat runs; an effect the other way counts as inactive or inconclusive; note: nearly all actives have a fitted effect of over 55% in size; note: potency is the fitted concentration of half-maximal effect). The gist of the method:
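P450-Glo CYP2C9 system: proluciferin substrate with enzyme in mix containing 0.4% BSA, 10 min at room temperature, then NADPH regeneration solution added and incubated 1 h at 37C. Detection reagent stopped reaction; luminescence read after 20 min as RLU.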

The target in experiment [5] is Papain (Carica papaya) (UniProt P00784). The experiment is described as follows: Primary qHTS assay for inhibitors of the protease papain (AID 1645873).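 Note: papain turnover of Z-FR-AMC read as the AMC fluorescence gain over 10 min; series mostly up to about 50 µM.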
Papain (Carica papaya), sequence (P00784 whole entry, looked up): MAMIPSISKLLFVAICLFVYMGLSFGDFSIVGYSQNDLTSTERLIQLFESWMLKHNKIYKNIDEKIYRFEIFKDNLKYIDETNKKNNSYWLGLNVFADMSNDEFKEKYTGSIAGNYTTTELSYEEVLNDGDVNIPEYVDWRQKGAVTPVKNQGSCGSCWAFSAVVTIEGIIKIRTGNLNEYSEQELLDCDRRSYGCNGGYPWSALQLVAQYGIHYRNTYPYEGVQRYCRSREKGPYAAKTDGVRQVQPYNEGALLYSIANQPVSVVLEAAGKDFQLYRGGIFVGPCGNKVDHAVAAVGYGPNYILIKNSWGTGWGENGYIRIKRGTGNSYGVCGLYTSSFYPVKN

Cytochrome P450 2C9 (Homo sapiens), sequence (P11712 whole entry, looked up): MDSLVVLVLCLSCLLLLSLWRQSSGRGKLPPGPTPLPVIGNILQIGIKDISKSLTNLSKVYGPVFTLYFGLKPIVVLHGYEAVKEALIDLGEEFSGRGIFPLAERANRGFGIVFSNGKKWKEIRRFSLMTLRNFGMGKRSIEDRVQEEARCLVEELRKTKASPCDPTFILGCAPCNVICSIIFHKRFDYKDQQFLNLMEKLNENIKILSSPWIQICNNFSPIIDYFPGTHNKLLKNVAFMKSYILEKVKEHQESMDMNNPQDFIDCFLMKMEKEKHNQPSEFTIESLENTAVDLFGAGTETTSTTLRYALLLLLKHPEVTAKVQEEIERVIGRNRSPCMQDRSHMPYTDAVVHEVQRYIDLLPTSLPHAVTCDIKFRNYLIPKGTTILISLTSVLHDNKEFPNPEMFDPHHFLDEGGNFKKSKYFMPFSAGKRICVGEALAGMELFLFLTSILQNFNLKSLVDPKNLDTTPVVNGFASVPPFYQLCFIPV
Cytochrome P450 3A4 (Homo sapiens), sequence (P08684 whole entry, looked up): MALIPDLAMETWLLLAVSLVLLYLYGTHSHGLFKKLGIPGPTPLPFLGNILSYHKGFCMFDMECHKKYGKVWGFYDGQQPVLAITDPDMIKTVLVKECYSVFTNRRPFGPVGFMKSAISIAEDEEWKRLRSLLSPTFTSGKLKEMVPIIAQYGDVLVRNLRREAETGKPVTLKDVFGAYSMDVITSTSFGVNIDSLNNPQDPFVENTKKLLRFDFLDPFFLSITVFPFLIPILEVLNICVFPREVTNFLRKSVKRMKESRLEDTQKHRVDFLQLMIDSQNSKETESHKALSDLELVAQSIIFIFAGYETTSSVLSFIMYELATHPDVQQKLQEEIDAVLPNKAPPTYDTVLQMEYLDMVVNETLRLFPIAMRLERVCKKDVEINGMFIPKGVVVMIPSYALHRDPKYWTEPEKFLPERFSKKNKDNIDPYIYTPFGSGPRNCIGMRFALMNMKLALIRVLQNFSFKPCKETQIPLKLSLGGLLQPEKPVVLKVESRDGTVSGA

In the case of `CCCCCCCCCCCC1=C(O)C(=O)C=C(O)C1=O`, the compound was classed as inactive in experiment [1]. Besides, the Potency entry in experiment [2] and in experiment [3] was “inactive” in each case.
On to `Cc1cccc(C)c1OCC(C)N` (configuration not stated), for which the Potency entry in experiment [4], in experiment [2] and in experiment [3] was “inactive” in each case. Further, the compound was called inactive in experiment [5].
With `CN1C[C@H]2c3ccccc3Oc3ccc(Cl)cc3[C@@H]2C1`, in experiment [4], the Potency result is “inactive”.
On to `COc1ccc(C2CC(c3ccccc3)=NN2c2ccc(S(N)(=O)=O)cc2)cc1` (configuration not stated), for which the Potency in experiment [4] was 6.74 µM (active).
Still for that read-out and setting: the entry for `CN(C)c1cc(NC(=O)CNC(C)(C)C)c(O)c2c1C[C@@H]1C[C@H]3[C@H](N(C)C)C(=O)C(C(N)=O)=C(O)[C@@]3(O)C(=O)C1=C2O` is “inactive”.
As for `COc1cccc2c1CCCC2CCCN1CCN(C2CCCCC2)CC1` (configuration not stated), the call in experiment [1] was inactive. Moreover, the Potency result in experiment [4] was “inactive”. The Potency in experiment [2] and in experiment [3] was 20.9 µM (active) throughout.
Consider `O=C1NCC2(CCN(CCc3ccccc3)CC2)O1`, for which the compound was classed as inactive in experiment [1] and in experiment [5]. The Potency entry in experiment [4], in experiment [2] and in experiment [3] was “inactive” in each case.
In the case of `O=C(Nc1cccc(Br)c1)c1cccc(S(=O)(=O)N2CCCCCC2)c1`, the Potency in experiment [4] is 6.01 µM (active).
The same measure, in the same setting: the entry for `COC[C@@H](c1ccc(C(F)(F)F)cc1)N1CCN(C2(C)CCN(C(=O)c3c(C)ncnc3C)CC2)C[C@H]1C` is “inactive”.
As to `CN(C)CCC(c1ccccc1)c1ccccn1` (configuration not stated), the Potency entry in experiment [4], in experiment [2] and in experiment [3] was “inactive” throughout. In addition, in experiment [5], the call was inactive.
For `CC(=O)N[C@@H](CS)C(=O)O`, the Potency entry in experiment [4], in experiment [2] and in experiment [3] was “inactive” in each case. For the same compound, in experiment [5], the outcome was inactive.
Consider `CC1=C(/C=C/C(C)=C/C=C/C(C)=C/C(=O)Nc2ccc(O)cc2)C(C)(C)CCC1`, for which the Potency in experiment [4] was 2.75 µM (active); in experiment [2], 1.88 µM (active) and 2.95 µM (active); in experiment [3], 1.88 µM (active) and 2.95 µM (active). Also, in experiment [5], the result was inactive.
Turning to `O=c1cc(-c2ccc(O)cc2)oc2cc(O)cc(O)c12`, the Potency in experiment [4] was 21.3 µM (active); in experiment [2], 5.9 µM (active); in experiment [3] it was 4.68 µM (active). Further, the result in experiment [5] was inactive.
